Source: PubChem BioAssay AID1159580 (chemical genetic matrix, 2015)
Several values for one entry are separate records, joined by “and”; a condition that tells them apart may be missing. Identical values can stand only once. In all, about 5,500 compounds went through this assay and about 2,000 (36%) were called active. Not shown: some 18% with an inconclusive outcome. Cut-off read from the data, not from the text of the source: active = normalized growth mostly below about 0.91 (no sharp cut-off); inconclusive = no clear call, values can overlap the other calls; inactive = mostly above about 0.92. The list shows a part of the results.

Test: chemical genetic growth profiling, strain panel (AID 1159580);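 note: tested at 20 µM; growth read once vehicle control cultures reached saturation at 30 °C; 1 = growth at the plate median or of vehicle wells; lower values mean less growth of the strain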
Details: S. cerevisiae deletion strains, growth OD

Measured: normalized growth

COc1ccc(-c2cc(=O)c3c(O)cc(O)cc3o2)cc1
active: locus YHR079C, strain IRE1, stronger effect = lower value 0.847 | locus YJR066W, strain TOR1, stronger effect = lower value 0.792
inactive: locus YAL013W, strain DEP1, stronger effect = lower value 1.01 | locus YAL021C, strain ccr4, stronger effect = lower value 0.967 | locus YAL026C, strain drs2, stronger effect = lower value 0.975 | locus YAL030W, strain snc1, stronger effect = lower value 1 | locus YBL061C, strain skt5, stronger effect = lower value 1 | locus YBR009C, strain hhf1, stronger effect = lower value 0.939 | locus YBR021W, strain FUR4, stronger effect = lower value 1.02 | locus YBR023C, strain chs3, stronger effect = lower value 0.961 | locus YBR171W, strain sec66, stronger effect = lower value 0.999 | locus YBR229C, strain ROT2, stronger effect = lower value 1 | locus YBR231C, strain swc5, stronger effect = lower value 0.981 | locus YBR279W, strain paf1, stronger effect = lower value 0.977 | locus YCL011C, strain gbp2, stronger effect = lower value 0.958 | locus YCL016C, strain dcc1, stronger effect = lower value 0.955 | locus YCL029C, strain bik1, stronger effect = lower value 0.976 | locus YCL069W, strain vba3, stronger effect = lower value 0.967 | locus YCR088W, strain abp1, stronger effect = lower value 0.987 | locus YDL005C, strain med2, stronger effect = lower value 1.02 | locus YDL035C, strain GPR1, stronger effect = lower value 1.03 | locus YDL040C, strain nat1, stronger effect = lower value 0.996 | locus YDL074C, strain BRE1, stronger effect = lower value 0.95 | locus YDL101C, strain DUN1, stronger effect = lower value 0.978 | locus YDL185W, strain tfp1, stronger effect = lower value 0.963 | locus YDL192W, strain arf1, stronger effect = lower value 0.989 | locus YDR001C, strain nth1, stronger effect = lower value 0.988 | locus YDR069C, strain doa4, stronger effect = lower value 1.02 | locus YDR101C, strain arx1, stronger effect = lower value 0.985 | locus YDR137W, strain rgp1, stronger effect = lower value 0.87 | locus YDR159W, strain sac3, stronger effect = lower value 0.996 | locus YDR162C, strain NBP2, stronger effect = lower value 0.999 | locus YDR195W, strain ref2 1.1 | locus YDR297W, strain sur2, stronger effect = lower value 0.994 | locus YDR318W, strain mcm21, stronger effect = lower value 0.982 | locus YDR334W, strain swr1, stronger effect = lower value 0.992 | locus YDR335W, strain msn5, stronger effect = lower value 0.978 | locus YDR388W, stronger effect = lower value 0.979 | locus YDR392W, strain spt3, stronger effect = lower value 0.804 | locus YDR502C, strain sam2, stronger effect = lower value 0.984 | locus YEL003W, strain gim4, stronger effect = lower value 0.963 | locus YEL037C, strain rad23, stronger effect = lower value 0.994 | locus YEL061C, strain CIN8 (second series), stronger effect = lower value 0.988 | locus YEL061C, strain CIN8, stronger effect = lower value 0.987 | locus YER015W, strain faa2, stronger effect = lower value 0.964 | locus YER016W, strain bim1, stronger effect = lower value 1.01 | locus YER110C, stronger effect = lower value 0.972 | locus YER111C, strain swi4, stronger effect = lower value 1.01 | locus YER155C, strain BEM2 (second series), stronger effect = lower value 0.966 | locus YER155C, strain BEM2, stronger effect = lower value 0.991 | locus YER167W, strain BCK2, stronger effect = lower value 1 | locus YFR010W, strain ubp6, stronger effect = lower value 1.01 | locus YGL078C, strain dbp3, stronger effect = lower value 0.978 | locus YGL086W, strain mad1, stronger effect = lower value 0.989 | locus YGL167C, strain pmr1, stronger effect = lower value 1.01 | locus YGL173C, strain kem1, stronger effect = lower value 1.01 | locus YGL227W, strain vid30, stronger effect = lower value 0.99 | locus YGL240W, strain doc1, stronger effect = lower value 0.975 | locus YGL248W, strain PDE1, stronger effect = lower value 0.984 | locus YGL253W, strain hxk2, stronger effect = lower value 0.964 | locus YGR135W, strain pre9, stronger effect = lower value 0.984 | locus YGR252W, strain gcn5, stronger effect = lower value 1.04 | locus YHR013C, strain ard1, stronger effect = lower value 1.06 | locus YHR027C, strain rpn1, stronger effect = lower value 1.01 | locus YHR079C, strain IRE1 (second series), stronger effect = lower value 0.971 | locus YHR094C, strain hxt1, stronger effect = lower value 0.992 | locus YHR129C, strain ARP1, stronger effect = lower value 0.998 | locus YHR142W, strain chs7, stronger effect = lower value 0.914 | locus YHR200W, strain rpn10, stronger effect = lower value 0.979 | locus YIL066C, strain RNR3, stronger effect = lower value 1.01 | locus YIL073C, strain SPO22, stronger effect = lower value 0.942 | locus YIL125W, strain kgd1, stronger effect = lower value 0.996 | locus YIR030C, strain dcg1, stronger effect = lower value 0.981 | locus YJL092W, strain hpr5, stronger effect = lower value 0.983 | locus YJL095W, strain BCK1 (second series), stronger effect = lower value 0.998 | locus YJL115W, strain asf1, stronger effect = lower value 1 | locus YJL129C, strain trk1, stronger effect = lower value 0.946 | locus YJL134W, strain LCB3, stronger effect = lower value 1 | locus YJL154C, strain vps35, stronger effect = lower value 0.999 | locus YJL164C, strain tpk1, stronger effect = lower value 0.931 | locus YJL166W, strain qcr8, stronger effect = lower value 0.965 | locus YJL168C, strain set2, stronger effect = lower value 0.999 | locus YJL187C, strain SWE1 (second series), stronger effect = lower value 0.979 | locus YJL187C, strain SWE1, stronger effect = lower value 1.01 | locus YJR043C, strain POL32, stronger effect = lower value 1.04
0.957 (inactive) and 0.879 (active): locus YJL095W, strain BCK1, stronger effect = lower value
1.01 (inactive) and 0.823 (active): locus YHR030C, strain SLT2, stronger effect = lower value
